Laboratory results published in ChEMBL document CHEMBL3988442, “University of Dundee, Small-Polar-MMV Screening Library” (2021).

Tests used:
[1] = target: T1, Aspartate--tRNA(Asp/Asn) ligase (Mycobacterium tuberculosis (strain ATCC 25618 / H37Rv)) (UniProt P9WFW3); assay: Assay for Asp RNA synthetase-1 from Mycobacterium tuberculosis; type: functional; parameters: scale not given: direction of the effect not stated beside the values; settings: 30 µM; further: in the data most compounds retested in dose-response had high values
T1 sequence (whole entry): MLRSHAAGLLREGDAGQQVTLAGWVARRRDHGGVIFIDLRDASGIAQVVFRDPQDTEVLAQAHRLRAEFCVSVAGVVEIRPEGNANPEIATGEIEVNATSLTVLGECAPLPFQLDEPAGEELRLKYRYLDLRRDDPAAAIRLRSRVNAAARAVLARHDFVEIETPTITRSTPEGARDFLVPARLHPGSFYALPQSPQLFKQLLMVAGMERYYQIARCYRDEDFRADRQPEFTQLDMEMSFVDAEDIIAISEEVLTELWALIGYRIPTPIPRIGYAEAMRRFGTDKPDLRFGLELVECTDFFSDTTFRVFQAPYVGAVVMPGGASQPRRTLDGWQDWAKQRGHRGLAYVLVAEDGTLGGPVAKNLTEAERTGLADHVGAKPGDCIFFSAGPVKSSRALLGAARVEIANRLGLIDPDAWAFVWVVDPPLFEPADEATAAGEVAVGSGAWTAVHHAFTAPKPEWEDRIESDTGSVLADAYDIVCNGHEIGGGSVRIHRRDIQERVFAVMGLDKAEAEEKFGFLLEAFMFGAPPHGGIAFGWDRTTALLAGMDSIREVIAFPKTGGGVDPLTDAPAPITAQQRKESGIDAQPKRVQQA

[2] = target: Shiga toxin 2 (Escherichia coli O157:H7) (UniProt P09385+P09386); assay: E. coli 0.157:H7 Shiga Toxin SOP - stx2 screening assay; type: functional; parameters: scale not given: direction of the effect not stated beside the values; settings: 30 µM

SMILES | Percent Effect [1] [%] | Percent Effect [2] [%]
Cc1ccc(S(=O)(=O)N2C[C@@H]3C[C@@H](NC(=O)C(C)(C)C)[C@@H]3C2)cc1 | 1.47 | 6.78
CC(=O)N1CCCCC1c1cc(CO)[nH]n1 (configuration not stated) | -3.86 | 7.89
Cc1nccn1CC1CCCN1S(=O)(=O)Cc1ccccc1F (configuration not stated) | 1.06 | -2.92
Fc1cccc(-c2nc(CN3CCCCC3Cn3cncn3)co2)c1 (configuration not stated) | 0.0286 | 14.4
CS(=O)(=O)NCC1CCCCN1C(=O)Nc1cccnc1N1CCCC1 (configuration not stated) | -2.73 | 4.39
COc1ncc(NC(=O)Nc2cc(C)ccc2OC)cn1 | 1.65 | -28.6
COc1ccc(OCC(=O)NC(C)c2ccccc2)c(C(=O)O)c1 (configuration not stated) | -1.11 | -9.07
Cc1ccc(-c2cccc(-c3ccn(CCN4CCCC4)n3)c2)nn1 | -1.26 | -13.8
O=C(CCNC(=O)c1ccoc1)NCc1ccccc1F | 1.27 | 11.5
Cc1cccc(C(=O)NCc2ccnc(N(C)C)c2)n1 | -1.33 | -8.62
COCCC(=O)N1CC[C@@H]2O[C@@H](C)C[C@H]2C1 | -0.28 | -0.0436
CN(C)S(=O)(=O)N1CCN(c2ccnc(N3CCCC3)n2)CC1 | -2.66 | -41.2
Cc1ccc(C(=O)NC(C)CN2CCCC2=O)c(=O)[nH]1 (configuration not stated) | -2.42 | -3.66
CC(C)NC(=O)c1nnn(-c2cccc(C(F)(F)F)c2)c1N | 0.111 | -1.08
COc1cccc2ccn(CCC(=O)N3CCCC(C(=O)O)C3)c12 (configuration not stated) | 9.22 | -2.31
CN(C)C(=O)C1CN(Cc2ccccc2)CCN(S(C)(=O)=O)C1 (configuration not stated) | -2.4 | -6.7
O=C(c1ccc(N2CCCC2)nn1)N1CCCC(n2cccn2)C1 (configuration not stated) | 3.23 | 23.7
COc1ccc(C2CC(=O)Nc3c2nc2n3CCCC2)cc1OC (configuration not stated) | 0.342 | 0.28
CCc1nc(CN2CCCN(Cc3cnn(C)c3)CC2)no1 | -10.6 | -4.68
COc1ccccc1CNC(=O)N1CCCC(NS(C)(=O)=O)C1 (configuration not stated) | 1.76 | 23.8
CCn1cnnc1CNC(=O)N1CCC(C(=O)NC)CC1 | -8.1 | -16.1
CC(C)c1cc(NC(=O)CN2CCC(N3CCNC3=O)CC2)on1 | 0.0463 | -28.7
CCc1ccc(CN2CC[C@H]3C[C@H](c4nnc(C)[nH]4)O[C@@H]3C2)o1 | 0.228 | 1.93

SMILES | Percent Effect [1] [%] | Percent Effect [2] [%]
CC(=O)N1CCN(C(=O)C2SCCc3sccc32)CC1 (configuration not stated) | -0.324 | -46
CC(C)NC(=O)Nc1ccc(CNCc2cccc(C#N)c2)cc1 | 0.232 | -108
COCCN(Cc1ccc(F)cc1Cl)C(=O)c1cccc[n+]1[O-] | -4.34 | 0.846
Cc1nn(C)c(C)c1-c1cncc(C2CCN(S(C)(=O)=O)CC2)n1 | -2.63 | -8.32
COc1ccc(C(N)c2cccc(S(C)(=O)=O)c2)cc1 (configuration not stated) | -2.54 | -7.65
CCc1nc(CN2CCCC(N(C)Cc3cnc(C)s3)C2)no1 (configuration not stated) | -0.259 | 4.86
COCCN1CCc2cc(C(=O)N(C)C)c(NC(C)C)nc2CC1 | -1.31 | -20
Cc1nnc2n1CCN(Cc1csc(Cc3ccccc3)n1)C2 | -4.28 | 1.17
O=C1[C@H]2CC[C@H](CN(C3CSCCSC3)C2)N1Cc1cscn1 | 2.92 | -34.4
CO[C@@H]1CC[C@@H](N(C)C(=O)COc2ccc(F)cc2)[C@H]1O | 3.81 | 28.3
Cc1noc(C)c1CN(C)CCC(=O)N1CCc2sccc2C1 | 5.92 | -16
O=C(NCC1CCOC1)N1CCN(Cc2ccc3c(c2)CCO3)CC1 (configuration not stated) | -0.0562 | 28.1
Cc1cc(CN(C)C(=O)c2ccc(Cl)c(S(C)(=O)=O)c2)no1 | -2.25 | -3.87
O=C(NCCC1=CCCCC1)C1CCN(c2ccc3nncn3n2)CC1 | -1.42 | -16.7
O=C(CN1CCCCC1Cn1cccn1)NC1CCN(C2CC2)CC1 (configuration not stated) | 1.64 | 4.12
CN(Cc1ccccc1Br)C(=O)Cn1nc(-c2ccc(F)cc2)oc1=O | 7.4 | -11.3
CCNC(=O)N1CCCCC1CCNS(C)(=O)=O (configuration not stated) | -3.62 | 4.69
COc1cc(C)nc(N2CCN(C(=O)CN(C)C3CC3)CC2)n1 | 0.9 | -33.1
O=C(NCC1CC1)C1CN(C(=O)c2cccs2)CC12CCOCC2 (configuration not stated) | 5.88 | 0.242
CCn1ccnc1CN1CCCN(C(=O)c2sccc2C#N)CC1 | 1.71 | 2.81
CCc1ccccc1CN1CC[C@@H](NC(=O)c2cccnc2)[C@H](O)C1 | -4.34 | -1.07
CC(=O)NCCc1ccc(S(=O)(=O)N(CC(C)C)C(C)C)s1 | 7.1 | -42.2
COCCNC(=O)c1sc(Nc2ccc(Cl)cn2)nc1C | -1.92 | -31.4
